Test results: PubChem BioAssay (NCI)
Compounds without any hit were thinned out: in the full panel of roughly 79,000, 15% have a hit. Calls of active or inactive are those of the source. No stated cut-off is given here; in the data, active means growth inhibition above about 70%; inactive means the rest. Where a SMILES comes first, the peptide text is derived from it. The star is where a group is joined. Cbz = O=C(OCc1ccccc1)*; Boc = CC(C)(C)OC(=O)*; tBu = CC(C)(C)*

Legend:
[1] = NCI Yeast Anticancer Drug Screen. Data for the rad50 strain (AID 155);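 further: 0% = growth of vehicle-only cultures of the same strain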; details: S. cerevisiae rad50 strain growth inhibition, stronger effect = higher value; at 50.0 µM unless noted
Summary of the method: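 Inhibition values express reduced yeast growth in compound-treated cultures relative to vehicle-treated controls.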

[2] = NCI Yeast Anticancer Drug Screen. Data for the mec2-1 strain (AID 157); details: S. cerevisiae mec2-1 strain, stronger effect = higher value; at 50.0 µM unless noted
Summary of the method: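 Growth inhibition is read against vehicle-treated controls after compound exposure of the mec2-1 yeast strain, which is defective in DNA damage repair or cell cycle control.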

[3] = NCI Yeast Anticancer Drug Screen. Data for the sgs1 mgt1 strain (AID 161);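 further: 0% = growth of cultures given vehicle only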; details: S. cerevisiae sgs1 mgt1 strain, stronger effect = higher value; at 50.0 µM unless noted
Summary of the method: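 Percent growth inhibition was derived by comparing compound-exposed mutant yeast with vehicle-exposed cultures. The strain carries alterations in DNA damage repair.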

[4] = NCI Yeast Anticancer Drug Screen. Data for the cln2 rad14 strain (AID 165);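 further: 0% = growth equal to vehicle treated cultures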; details: S. cerevisiae cln2 rad14 strain, stronger effect = higher value; at 50.0 µM unless noted
Summary of the method: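 Growth inhibition, relative to vehicle-treated controls, is the read-out. The test organism is a yeast strain with defined genetic alterations, cln2 rad14.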

[5] = NCI Yeast Anticancer Drug Screen. Data for the bub3 strain (AID 167); details: S. cerevisiae bub3 mutant strain, stronger effect = higher value; at 50.0 µM unless noted
Summary of the method: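 Steps: expose the mutant yeast strain to compound; grow alongside vehicle-treated cultures; measure growth; express inhibition against the vehicle cultures.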

[6] = NCI Yeast Anticancer Drug Screen. Data for the mlh1 rad18 strain (AID 175); details: S. cerevisiae mlh1 rad18 strain growth inhibition, stronger effect = higher value; at 50.0 µM unless noted
Summary of the method: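 Cells of a genetically altered yeast strain, deficient in DNA damage repair, were treated with compound. Their growth was then compared with that of vehicle-treated cultures to give inhibition.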

Measured: growth inhibition

CC(C)C1N(N2C(=O)CS(=O)(=O)C2C(C)C)C(=O)CS1(=O)=O (stereo not given)
inactive: [1] 3.45% | [2] -15.1% | [3] -6.8% | [4] 6.75% | [5] -9.15% | [6] 24.3%

CCCCN(CCCC)C(=N)c1ccccc1C
inactive: [1] 4.8% | [2] -13.9% | [3] 10.9% | [4] -23.6% | [5] 1.55% | [6] -3.35%

C/C=C(\C)c1cc(=O)c2c(C)cc3c(c2o1)C(OC)(OC(C)=O)c1c(O)c(C2CC(C)(N(C)C)C(OC(C)=O)C(C)O2)cc(C2CC(N(C)C)C(OC(C)=O)C(C)O2)c1C3=O (stereo not given)
inactive: [1] -23.9% | [2] -28.3% | [3] -30.8% | [4] 0.5% | [5] -21.6% | [6] -4.8%

CCC(=O)NC(Nc1ccccc1F)(C(F)(F)F)C(F)(F)F
inactive: [1] -29.2% | [2] -18.2% | [3] -18.1% | [4] -4% | [5] -41.9% | [6] -35.9%

Cc1ccc(NC(=O)N(C)C)c(C)c1
inactive: [1] -36.7% | [2] -37% | [3] -4.9% | [4] 12% | [5] 16.4% | [6] -9.75%

O=[N+]([O-])c1ccc(/C=N/Nc2nnc3c4ccccc4c4ncccc4c3n2)o1
inactive: [1] -20.8% | [2] -14.6% | [3] -23.6% | [4] -29.8% | [5] -33.8% | [6] 16.9%

CC(OC(C)(C)C)C(NC(=O)C(CCCCNC(=O)OC(C)(C)C)NC(=O)C(Cc1c[nH]c2ccccc12)NC(=O)C(Cc1ccccc1)NC(=O)OCc1ccccc1)C(=O)NC(Cc1ccccc1)C(=O)O (stereo not given) (Cbz-FWK(Boc)T(tBu)F-OH; configuration not given here)
inactive: [1] -10.3% | [2] -16.6% | [3] -24.2% | [4] 24.4% | [5] 1.3% | [6] -19.4%

O=C(c1ccc(Cl)cc1)c1ccc(OCCCOc2ccc(C(=O)c3ccc(Cl)cc3)cc2Cl)c(Cl)c1
inactive: [1] 9.55% | [2] -7.95% | [3] -2.35% | [4] -46.9% | [5] -20.3% | [6] 2.15%

CCN(CC)CCOc1cccc(NC(=O)CN(CC)CC)c1
inactive: [1] -8.2% | [2] -25.8% | [3] 15.3% | [4] 1.4% | [5] 17% | [6] 1.65%

CC(C)CC1N=C(NN=C(CCl)CCl)OP1(=O)NCCCCCCNP1(=O)OC(NN=C(CCl)CCl)=NC1CC(C)C (stereo not given)
inactive: [1] 13.4% | [2] 5.05% | [3] 2.95% | [4] 4.75% | [5] 24.8% | [6] 37.6%

CC1OC(O[C@H]2CC[C@]3(C)[C@H]4CC=C5[C@@H]6[C@@H](C)[C@H](C)CC[C@]6(C(=O)OC6OC(CO)C(O)C(O)C6O)CC[C@@]5(C(=O)O)[C@]4(C)CC[C@H]3C2(C)C)C(O)C(O)C1O (stereo not given in full)
inactive: [1] -11.8% | [2] -1.8% | [3] -31.6% | [4] -29.5% | [5] -23.2% | [6] -40.5%

Cc1ccc2c(c1)C(C)(C)C(C)(C)C2(C)C
inactive: [1] 1.5% | [2] -0.8% | [3] -0.05% | [4] 0.4% | [5] 3.8% | [6] -0.1%

CCCCCCC1OCC(CC)([N+](=O)[O-])CO1 (stereo not given)
inactive: [1] -13.8% | [2] -9.6% | [3] 1.15% | [4] -39.8% | [5] -23.6% | [6] -12.9%

Nc1c(I)cc(I)c(C(=O)O)c1I
inactive: [1] -44% | [2] -31.9% | [3] -17% | [4] -14.8% | [5] -25.4% | [6] -39.1%

O=C(Oc1ccc(O)cc1)N(c1cccc2ccccc12)c1cccc2ccccc12
inactive: [1] 38% | [2] 18.1% | [3] 40.6% | [4] 22.4% | [5] 66% | [6] 44.2%

CC(=O)Oc1ccc(CCC(=O)O)cc1
inactive: [1] 18.8% | [2] 12.6% | [3] 6.9% | [4] 57.9% | [5] 11.4% | [6] 20.9%

N#Cc1ccc(Nc2cnc3cc(N)ccc3n2)cc1
inactive: [1] 38.6% | [2] -10.2% | [3] 13.6% | [4] 18% | [5] 12.8% | [6] 34.6%

CCOC=Nc1ccc(-n2cnc3c(Cl)ncnc32)cc1C
inactive: [1] 1.1% | [2] -4.45% | [3] -16.6% | [4] -6.2% | [5] -1% | [6] -17.2%

Cc1ccccc1C=NC12CC3CC(CC(C3)C1)C2
inactive: [1] -24.8% | [2] -18.1% | [3] -22.2% | [4] 7.2% | [5] -8.4% | [6] -25.1%

Clc1nc(-c2ccccc2)ns1
inactive: [1] 1.9% | [2] -9.3% | [3] -12.7% | [4] 1.45% | [5] -6.85% | [6] -10.4%

COc1ccc(C2c3cc(OC)c(OC)cc3C(Cc3ccc([N+](=O)[O-])cc3)C2c2ccc([N+](=O)[O-])cc2)cc1OC (stereo not given)
inactive: [1] 10.7% | [2] 19.8% | [3] -4.15% | [4] 16.1% | [5] 23.2% | [6] 6.55%

CCS(=O)(=O)CC(O)CS(=O)(=O)CC
inactive: [1] 6.5% | [2] -6.35% | [3] -38% | [4] -4.95% | [5] -6.35% | [6] -15.4%

O=C1CCC(=O)N1C(c1ccccc1)c1ccccc1
inactive: [1] -10.4% | [2] 6.95% | [3] 5.85% | [4] -30.9% | [5] 20.9% | [6] -6.2%

CCCCOC(=O)NC(=O)c1cc2cc(Cl)ccc2oc1=O
inactive: [1] 4.65% | [2] 17.9% | [3] 13.9% | [4] 10.7% | [5] 23.1% | [6] 18.8%

O=C(N(O)c1ccccc1Cl)C(O)(c1ccccc1)c1ccccc1
inactive: [1] 28.2% | [2] 16.6% | [3] 59.1% | [4] 37% | [5] 31.4%
active: [6] 75.5%

O=C1OC(c2ccccc2)=N/C1=C/C=C/c1ccco1
inactive: [1] -10.9% | [2] -5.45% | [3] -6% | [4] -9.75% | [5] -1.6% | [6] -40.3%

O=C1/C(=C/c2cccc(Br)c2)Cc2ccccc21
inactive: [1] 20.9% | [2] -7.9% | [3] 12.3% | [4] 18.1% | [5] -1.35% | [6] 15.8%

S=C(NC1CCCCC1)SSSSC(=S)NC1CCCCC1
inactive: [1] 15.7% | [2] 5% | [3] 22.2% | [4] 9.55% | [5] 13.9% | [6] 20.2%

C=C=C(C)[Si](C)(C)C
inactive: [1] -14.8% | [2] 3.85% | [3] -29.9% | [4] -3.25% | [5] -51.5% | [6] -45.9%

COc1ccc(NC(=O)c2ccc(OC)cc2)cc1
inactive: [1] 0.7% | [2] -8.9% | [3] 5.2% | [4] 1.95% | [5] 7.85% | [6] -3.7%

NNC(=O)CC(=O)NN
inactive: [1] 6.9% | [2] 2.05% | [3] -11.4% | [4] -10.7% | [5] 2.95% | [6] 18.4%

CC(=Nc1cccc(Cl)c1)c1ccncc1
inactive: [1] -44% | [2] -10.2% | [3] -24.6% | [4] -21.2% | [5] -6.05% | [6] -10.8%

O=C(O)COc1ccc(C2CCc3ccccc32)cc1 (stereo not given)
inactive: [1] 19.7% | [2] 7.3% | [3] -3.85% | [4] 16% | [5] 8.25% | [6] 0.7%

O=C1CSC(c2cccc([N+](=O)[O-])c2)N1c1nncs1 (stereo not given)
inactive: [1] 8.55% | [2] 11.7% | [3] 6.8% | [4] 5.15% | [5] 3.4% | [6] 5.5%

COc1ccccc1N=Nc1c(O)n(-c2ccccc2OC)c(=S)n(-c2ccccc2)c1=O
inactive: [1] 40.8% | [2] -3.45% | [3] 31.9% | [4] -13.4% | [5] -2.5% | [6] 16.9%
